# Experimental data as given in the supplement of paper PMC9135407.
# Several values for one entry are separate records, joined by “and”; a condition that tells them apart may be missing. Equal values may be shown once. Where a name gives a salt, the structure may show the parent alone. The whole screen tested about 5,800 compounds, of which about 620 (11%) showed activity. The sample holds actives, similar compounds and a random draw of the others, so the mix is not that of the screen. Values without a mark were called inactive.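 How the source made its calls: active = score above a cut-off or among the top three wells of a plate; in these data no inactive exceeds 0.85.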
# System: primary human hepatic stellate cells (donor 1)
# Assay: scaled lipid accumulation score (0 = DMSO-like, 1 = nortriptyline-like); higher = stronger HSC inactivation (lipid re-accumulation), active = hit call of the paper
# Details: 48 h
# [1] = library stock concentration: 10 mM
# [2] = library stock concentration: 1 mM
# [3] = library stock concentration: 3.33 mM
# [4] = library stock concentration: 400 uM
# [5] = library stock concentration: 2 mM
compound,measurement,setting,value
CCc1cc(Cl)c(OC)c(C(=O)NC[C@@H]2CCCN2CC)c1O.Cl [Eticlopride hydrochloride],scaled lipid accumulation score,[1],0.978 (active)
CCc1cc(Cl)c(OC)c(C(=O)NC[C@@H]2CCCN2CC)c1O,scaled lipid accumulation score,[1],0.351
CCN1CCC[C@H]1CNC(=O)c1c(O)c(Cl)cc(Cl)c1OC [S(+)-Raclopride L-tartrate],scaled lipid accumulation score,[1],≤ 0
CCN1CCC[C@H]1CNC(=O)c1c(O)c(Cl)cc(Cl)c1OC [Raclopride],scaled lipid accumulation score,[1],≤ 0 and ≤ -0.006
CCCCC[C@H](O)/C=C/[C@@H]1[C@@H](C/C=C\CCCC(=O)O)[C@@H](O)C[C@@H]1O [11.beta.-Prostaglandin F2.alpha.],scaled lipid accumulation score,[2],≤ 0
"CCCCC[C@H](O)/C=C/[C@@H]1[C@@H](C/C=C\CCCC(=O)O)[C@@H](O)C[C@@H]1O [9a,11b-Prostaglandin F2]",scaled lipid accumulation score,[2],≤ -0.021
CCCCCCCCCCCCCCCCCCCCCCCCCCCCCCO [n-Triacontanol],scaled lipid accumulation score,[2],0.026
O=C(O)Cc1ccccc1Nc1c(Cl)cccc1Cl [Diclofenac Sodium],scaled lipid accumulation score,[3],≤ 0
same,scaled lipid accumulation score,[1],0.007
O=C(O)Cc1ccccc1Nc1c(Cl)cccc1Cl [Diclofenac Potassium],scaled lipid accumulation score,[3],≤ 0
same,scaled lipid accumulation score,[1],≤ 0
O=C(O)Cc1ccccc1Nc1c(Cl)cccc1Cl [Diclofenac sodium],scaled lipid accumulation score,,0.036
same,scaled lipid accumulation score,library stock concentration: 6.3 mM,0.003
same,scaled lipid accumulation score,[1],≤ -0.07 and ≤ 0
Cl.Cl.Clc1ccccc1CNC[C@H]1CC[C@H](CNCc2ccccc2Cl)CC1,scaled lipid accumulation score,[1],1.48 (active)
COc1ccccc1CNCCCCCCNCCCCCCCCNCCCCCCNCc1ccccc1OC [Methoctramine tetrahydrochloride],scaled lipid accumulation score,[1],0.621
O=C(O)Cc1ccccc1Nc1c(Cl)cccc1Cl [Diclofenac (sodium salt)],scaled lipid accumulation score,[2],≤ 0
O=C(O)Cc1ccccc1Nc1c(Cl)cccc1Cl,scaled lipid accumulation score,[1],≤ 0
O=C(O)Cc1ccccc1Nc1c(Cl)cccc1Cl [Diclofenac Diethylamine],scaled lipid accumulation score,[3],≤ 0
same,scaled lipid accumulation score,[1],≤ 0
Cc1ncc(CSSCc2cnc(C)c(O)c2CO)c(CO)c1O,scaled lipid accumulation score,[1],≤ 0
O=C1c2c(O)cc(CO)cc2C(OC2OC(CO)C(O)C(O)C2O)c2cccc(OC3OC(CO)C(O)C(O)C3O)c21 (configuration not stated) [CASANTHRANOL [cascaroside A shown]],scaled lipid accumulation score,[1],≤ 0
CCCCCCCCCCCSCC(=O)O [3-Thiatetradecanoic Acid],scaled lipid accumulation score,[2],0.006
Cn1cc(-c2[nH]c3cc(NC(=O)[C@H](N)C4CCCCC4)cc4c3c2C=NNC4=O)cn1,scaled lipid accumulation score,[3],≤ 0
same,scaled lipid accumulation score,[1],0.077
CN1c2cc3c(cc2N=C(c2ccc(C(=O)O)cc2)c2ccccc21)C(C)(C)CCC3(C)C,scaled lipid accumulation score,[1],0.08
CNCCCC12CCC(c3ccccc31)c1ccccc12 [Maprotiline HCl],scaled lipid accumulation score,[3],0.678
CNCCCC12CCC(c3ccccc31)c1ccccc12 [Maprotilline HCl],scaled lipid accumulation score,[1],1.35 (active)
CNCCC[C@]12CC[C@H](c3ccccc31)c1ccccc12 [Maprotiline HCl],scaled lipid accumulation score,library stock concentration: 7.2 mM,1.22 (active)
C=CCN1CCc2c(cc(O)c(O)c2Cl)C(c2ccccc2)C1 (configuration not stated),scaled lipid accumulation score,[1],0.02
NCCNC(=O)c1ccc(Cl)cn1 [Lazabemide hydrochloride],scaled lipid accumulation score,[1],≤ -0.001
CCCCNC(=O)[C@@H]1Cc2ccccc2N1C(=O)[C@@H](N)CC [Butabindide oxalate],scaled lipid accumulation score,[1],0.016
"CCCCCCCCCCCC=CC(C)(C)C=CCCCC(=O)O [7,7-Dimethyleicosadienoic acid]",scaled lipid accumulation score,[2],≤ -0.02
CN1CCN(C2=Nc3cc(Cl)ccc3Nc3ccccc32)CC1 [Clozapine] [listing 1 of 4 here],scaled lipid accumulation score,,1 (active)
Clc1ccc2c(c1)N=C(N1CCNCC1)c1ccccc1N2 [N-Desmethylclozapine] [listing 1 of 2 here],scaled lipid accumulation score,[1],0.941 (active)
CN1CCN(C2=Nc3cc(F)ccc3Cc3ccccc32)CC1 [Fluperlapine],scaled lipid accumulation score,[1],0.448
CN1CCN(C2=Nc3cc(Cl)ccc3Nc3ccccc32)CC1,scaled lipid accumulation score,[1],0.854 (active)
CN1CCN(C2=Nc3cc(Cl)ccc3Nc3ccccc32)CC1 [Clozapine] [listing 2 of 4 here],scaled lipid accumulation score,[1],0.977 (active)
Clc1ccc2c(c1)N=C(N1CCNCC1)c1ccccc1N2 [N-Desmethylclozapine] [listing 2 of 2 here],scaled lipid accumulation score,[1],0.668
CC(NC(=O)C(O)c1cc(F)cc(F)c1)C(=O)NC1C(=O)N(C)c2ccccc2-c2ccccc21 (configuration not stated),scaled lipid accumulation score,[3],0.011
same,scaled lipid accumulation score,[1],0.133
O=C(Nc1cccc2cccnc12)c1ccc(N2C(=O)C3C4C=CC(C4)C3C2=O)cc1 (stereo not drawn) [IWR-1-endo],scaled lipid accumulation score,[3],≤ 0
same,scaled lipid accumulation score,[1],≤ -0.001
CCCCC/C=C\C/C=C\C/C=C\C/C=C\CCCC(=O)OCc1ccsc1,scaled lipid accumulation score,[2],≤ 0
C[C@]12CC[C@@H]3c4cc(O)c(O)cc4CC[C@H]3[C@@H]1CC[C@@H]2O [2-Hydroxyestradiol],scaled lipid accumulation score,[2],≤ 0
Nc1nccc(-c2ccc3noc(-c4ccc(Cl)cc4)c3c2)n1 [PIM 1 Inhibitor 2],scaled lipid accumulation score,[1],≤ 0
CCNc1nc2c(ncn2[C@H]2C[C@H](O)[C@@H](CO)O2)c(=O)[nH]1 [N2-Ethyl-2'-deoxyguanosine],scaled lipid accumulation score,[1],≤ 0
N.N.N.N.N.N.N.N.N.N.N.N.N.N.O.O.[Cl-].[Cl-].[Cl-].[Cl-].[Cl-].[Cl-].[Ru+4].[Ru+5].[Ru+5] [Ruthenium red],scaled lipid accumulation score,[1],≤ 0
CC(C)=CCC/C(C)=C/CC/C(C)=C/CC/C(C)=C/CC/C(C)=C/CC/C(C)=C/CC1=C(C)C(=O)c2ccccc2C1=O [Vitamin K2],scaled lipid accumulation score,,0.008
CN1CCN(C2=Nc3cc(Cl)ccc3Nc3ccccc32)CC1 [Clozapine] [listing 3 of 4 here],scaled lipid accumulation score,[1],0.967 (active)
CN1CCN(C2=Nc3cc(Cl)ccc3Nc3ccccc32)CC1 [Clozapine] [listing 4 of 4 here],scaled lipid accumulation score,[3],0.105
same,scaled lipid accumulation score,library stock concentration: 6.1 mM,0.429 and 0.648
same,scaled lipid accumulation score,[1],0.755 and 0.578
same,scaled lipid accumulation score,library stock concentration: 15.3 mM,0.769
Cc1cc2c(s1)Nc1ccccc1N=C2N1CCN(C)CC1 [Olanzapine],scaled lipid accumulation score,[3],0.171
same,scaled lipid accumulation score,library stock concentration: 6.4 mM,0.341 and ≤ 0
same,scaled lipid accumulation score,[1],0.232
Cc1cc2c(s1)Nc1ccccc1N=C2N1CCN(C)CC1,scaled lipid accumulation score,library stock concentration: 9.9 mM,0.228
O=C(O)CCC/C=C\C[C@@H]1[C@@H](CC[C@@H](O)CCc2cccc(C(F)(F)F)c2)[C@H](O)C[C@@H]1O,scaled lipid accumulation score,[2],≤ 0
CCN(CC)CCNC(=O)c1cc(S(C)(=O)=O)ccc1OC [Tiapride hydrochloride],scaled lipid accumulation score,,0.066
same,scaled lipid accumulation score,[1],≤ 0 and ≤ -0.027
CCCCOc1cc(C(=O)NCCN(CC)CC)c2ccccc2n1.Cl [Dibucaine HCl],scaled lipid accumulation score,[1],0.977 (active)
CCCCOc1cc(C(=O)NCCN(CC)CC)c2ccccc2n1 [Dibucaine],scaled lipid accumulation score,,0.284
CCCCOc1cc(C(=O)NCCN(CC)CC)c2ccccc2n1 [Dibucaine hydrochloride],scaled lipid accumulation score,library stock concentration: 5.3 mM,0.662
same,scaled lipid accumulation score,[1],≤ 0
CCCCOc1cc(C(=O)NCCN(CC)CC)c2ccccc2n1 [Dibucaine HCl],scaled lipid accumulation score,[3],0.253
CS(=O)(=O)NC(=O)CCC/C=C\C[C@H]1C(=O)C[C@@H](O)[C@@H]1/C=C/[C@@H](O)COc1ccccc1 [Sulprostone],scaled lipid accumulation score,[2],≤ 0
O=C1NC(=O)C(c2cnc3ccccn23)=C1c1cn2c3c(cc(F)cc13)CN(C(=O)N1CCCCC1)CC2 [listing 1 of 2 here],scaled lipid accumulation score,library stock concentration: 80 uM,0.956 (active)
same,scaled lipid accumulation score,[1],0.857 (active)
O=C1NC(=O)C(c2cnc3ccccn23)=C1c1cn2c3c(cc(F)cc13)CN(C(=O)N1CCCCC1)CC2 [listing 2 of 2 here],scaled lipid accumulation score,[4],0.836
same,scaled lipid accumulation score,[5],0.699
CC(=O)N[C@H]1[C@H]([C@H](O)[C@H](O)CO)OC(C(=O)O)=C[C@@H]1NC(=N)N [Zanamivir],scaled lipid accumulation score,[3],≤ 0
same,scaled lipid accumulation score,[1],≤ 0
COc1ccc(C(=O)/C(Br)=C\C(=O)O)cc1 [Bromebric acid],scaled lipid accumulation score,library stock concentration: 7 mM,≤ -0.006
NC(N)=NC(=O)c1nc(Cl)c(N)nc1N,scaled lipid accumulation score,[1],≤ 0
"c(c1N)(C(=O)\N=C(\N)/N)nc(c(N2CCCCCC2)n1)Cl [5-(N,N-hexamethylene)amiloride]",scaled lipid accumulation score,[1],1.13 (active)
n(c1N)c(N(CC)C(C)C)c(nc1C(=O)\N=C(\N)/N)Cl [5-(N-Ethyl-N-isopropyl)amiloride],scaled lipid accumulation score,[1],1.07 (active)
"CN(C)c1nc(N)c(C(=O)NC(=N)N)nc1Cl [5-(N,N-Dimethyl)amiloride hydrochloride]",scaled lipid accumulation score,[1],≤ 0
O=C(O)CCCC=CCC1C(=O)CC(O)C1C=CC(O)CCc1ccccc1 (configuration not stated) [17-Phenyl-trinor-prostaglandin E2],scaled lipid accumulation score,[2],≤ -0.021
O=C(O)CCCC=CCC1C(=O)CC(O)C1C=CC(O)CCc1ccccc1 (configuration not stated) [17-phenyl trinor Prostaglandin E2],scaled lipid accumulation score,[2],≤ 0
O=C(O)c1cc(N(Cc2ccccc2O)Cc2cc(O)ccc2O)ccc1O [Lavendustin A],scaled lipid accumulation score,library stock concentration: 13.1 mM,≤ -0.007
O=C(O)C(Cc1ccccc1[N+](=O)[O-])=NNc1nc(-c2ccc(Cl)c(Cl)c2)cs1,scaled lipid accumulation score,[3],0.038
same,scaled lipid accumulation score,[1],≤ 0
Nc1ccc(S(=O)(=O)O)cc1.Nc1ccc(S(=O)(=O)O)cc1.[Zn] [Sulfanilate zinc],scaled lipid accumulation score,library stock concentration: 4.9 mM,≤ 0
O=C1NC(=O)/C(=C/c2ccc(-c3ccc(F)cc3O)o2)S1 [listing 1 of 2 here],scaled lipid accumulation score,[1],1.66 (active)
O=C1NC(=O)C(=Cc2ccc(-c3ccc(F)cc3)o2)S1 (stereo in doubt),scaled lipid accumulation score,[3],0.028
same,scaled lipid accumulation score,[1],≤ 0
O=C1NC(=O)/C(=C/c2ccc(-c3ccc(F)cc3O)o2)S1 [listing 2 of 2 here],scaled lipid accumulation score,[4],0.064
same,scaled lipid accumulation score,[2],0.034
same,scaled lipid accumulation score,[5],0.304
same,scaled lipid accumulation score,[3],0.132
same,scaled lipid accumulation score,[1],0.526 and 0.759
